Measured values published in PubChem BioAssay (NCATS).
Inconclusive results are not listed. Activity calls are given as the source filed them. Unless noted, how the calls were made is not given here.

Experiments:
[1] = qHTS profiling of the MIPE4 collection as inhibitors of Plasmodium falciparum (DD2) proliferation (Rep 2) (AID 743346); conditions: P. falciparum Dd2 in erythrocytes, SYBR Green DNA, 72 h; at 28.5 µM unless noted
Method in brief: (§1)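 Erythrocytes infected with P. falciparum (0.3% parasitemia, 2.5% hematocrit) incubated with compounds 72 h at 37 C, 5% CO2. Lysis with saponin/Triton buffer containing SYBR Green I, overnight at room temperature in the dark; DNA fluorescence (485/535 nm) normalised to 0.29 uM artemisinin and DMSO.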

[2] = qHTS profiling of the MIPE4 collection as inhibitors of Plasmodium falciparum (HB3) proliferation (AID 743347);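 further: plate controls were DMSO vehicle wells for no effect and artemisinin wells for full effect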; conditions: P. falciparum HB3 in erythrocytes, SYBR Green DNA, 72 h; at 28.5 µM unless noted
Method in brief: as §1

[3] = High-throughput drug toxicity screening in the BPDCN cell line Gen2.2 (AID 1224824); conditions: Gen2.2 BPDCN cells; at 45.8 µM (top of the series) unless noted;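 further: cells exposed to compounds for 48 h before reading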
Method in brief: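 Gen2.2, 500 cells/well, phenol red-free RPMI/10% FBS/Pen-Strep; 48 h cpd, 37 °C/5% CO2; CTG lum, 15 min RT. Norm: DMSO = 100%, bortezomib 9.2 uM final = 0%.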

[4] = High-throughput drug toxicity screening in the BPDCN cell line Cal-1 (AID 1224825); conditions: Cal-1 BPDCN cell viability, qHTS; at 45.8 µM (top of the series) unless noted
Method in brief: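 Cal-1 cells, 500 per well in phenol-red-free RPMI with 10% FBS, exposed to compounds for 48 hours at 37C, 5% CO2. Viability read by CellTiter-Glo luminescence; percent activity normalized to DMSO (100%) and 9.2 uM bortezomib final (0%).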

[5] = qHTS assay for measurement of the activity of small molecule inhibitors on Zika virus induced Caspase-3 activity in human iPSC derived neural progenitor cells (hNPCs) (AID 1224857; active means well fitted inhibition curve with a large enough effect; further: % of control where 0% means no effect; nearly all actives have a fitted effect of over 65% in size)
Method in brief: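 Human iPSC-derived neural progenitor cells pretreated 1 hr with compounds, then infected with Zika virus (2 FFU/cell) for 6 hours at 37 C. Caspase-3/7 measured by Caspase-Glo luminescence; % inhibition calculated from induction scaled to uninfected (0%) and infected (100%) wells.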

[6] = qHTS Screen of the MIPE 4.0 Collection Against Ewings Sarcoma (TC32) (AID 1259256; active means well fitted inhibition curve with a large enough effect; further: nearly all actives have a fitted effect of over 45% in size; further: potency means the concentration at half of the fitted maximal effect)
Method in brief: (§2)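 Log-phase cells in RPMI with 5% FBS attached for 4 h, then received compounds as a titration for 48 h at 37C, 5% CO2. Viability was read by CellTiter-Glo luminescence and normalized to DMSO and no-cell wells.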

[7] = qHTS assay for measurement of the activity of small molecule inhibitors on Zika virus induced Caspase-3 activity in human astrocytoma cells (AID 1224859; active means well fitted inhibition curve with a large enough effect;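 further: plate controls were ZIKV-infected untreated cells for no effect and uninfected cells for full effect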)
Method in brief: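 SNB-19 astrocytoma cells, 250/well, pretreated 1 h with compounds, then Zika virus at 2 FFU/cell for 6 h at 37 C; Caspase-Glo 3/7 luminescence after 30 min; percent inhibition normalised to uninfected and infected controls.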

[8] = qHTS Screen of the MIPE 4.0 Collection Against Ewings Sarcoma (EW8) (AID 1259255; active means well fitted inhibition curve with a large enough effect; further: nearly all actives have a fitted effect of over 35% in size; further: potency means the concentration at half of the fitted maximal effect;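 on viability: 100% = DMSO-treated cells and 0% = medium-only wells without cells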)
Method in brief: as §2

[9] = qHTS Screen of the MIPE 4.0 Collection Against Ewings Sarcoma (TC71) (AID 1259253; active means well fitted inhibition curve with a large enough effect; further: nearly all actives have a fitted effect of over 40% in size; further: potency means the concentration at half of the fitted maximal effect)
Method in brief: as §2

[10] = qHTS Screen of the MIPE 4.0 Collection Against Ewings Sarcoma (RDES) (AID 1259252; active means well fitted inhibition curve with a large enough effect; further: nearly all actives have a fitted effect of over 35% in size; further: potency means the concentration at half of the fitted maximal effect)
Method in brief: as §2

Compound | parasite growth, % of control (lower = inhibition) [1] | growth, % of control [2] | cell viability, % of control (lower = more cytotoxic) [3] | viability (% of control) [4] | Potency [5] | Potency [6] | Potency [7] | Potency [8] | Potency [9] | Potency [10]
CCOc1ccc(Nc2nc(-c3c(C)nc4ccccn34)cs2)cc1 | 15.8% | 4.43% | 11% | 7.46% | inactive | inactive | – | – | – | –
NC1=N[C@@]2(c3cc(NC(=O)c4ccc(F)cn4)ccc3F)COC[C@@H]2CS1 | 26.1% | 20.1% | 21.6% | 12.9% | – | inactive | inactive | inactive | – | –
CC1(C)CCC2=C(O1)c1ccccc1C(=O)C2=O | 21.7% | 20.3% | 4.24% | 4.06% | – | – | inactive | 23.5 µM (active) | 26.4 µM (active) | –
COc1ccc(-n2c(C)c([N+](=O)[O-])c3ccc(O)cc32)cc1 | 45.7% | 34.7% | 46.7% | 96.3% | – | 26.4 µM (active) | inactive | – | 16.6 µM (active) | –
O=C(Nc1cccc(Br)c1)c1cccc(S(=O)(=O)N2CCCCCC2)c1 | 72.2% | 21.1% | 296% | 76% | – | – | inactive | – | 23.5 µM (active) | –
CC[C@@]1(O)C[C@H](O[C@H]2C[C@H](N(C)C)[C@H](O[C@H]3C[C@H](O)[C@H](O[C@H]4CCC(=O)[C@H](C)O4)[C@H](C)O3)[C@H](C)O2)c2c(cc3c(c2O)C(=O)c2c(O)cccc2C3=O)[C@@H]1C(=O)OC | 5.22% | 2.06% | 5.55% | 3.95% | – | – | inactive | 0.296 µM (active) | 0.187 µM (active) | –
COc1cc2ncnc(-n3nc(-c4ccccn4)nc3N)c2cc1OC | 11.1% | 6.36% | 59.8% | 46.1% | – | 18.7 µM (active) | inactive | – | 18.7 µM (active) | –
Clc1ccc(C(c2ccc(Cl)cc2)n2cc[n+](CC(OCc3ccc(Cl)cc3Cl)c3ccc(Cl)cc3Cl)c2)cc1 (stereo not given) | 17.2% | 7.48% | 1.6% | 3.49% | – | 20.9 µM (active) | inactive | 23.5 µM (active) | 20.9 µM (active) | –
CCN(CC)CCOc1ccc(C(=C(Cl)c2ccccc2)c2ccccc2)cc1 | 6.97% | 9.51% | 136% | 50.6% | inactive | – | – | – | – | –
CC1CCC(C(=O)N(c2cc(C#CC(C)(C)C)sc2C(=O)O)C2CCC(O)CC2)CC1 (stereo not given) | 9.42% | 3.91% | 50.9% | 92% | – | – | inactive | – | 26.4 µM (active) | –
COc1ccc2c(Oc3ccc(NC(=O)c4c(C)n(CC(C)(C)O)n(-c5ccccc5)c4=O)nc3)ccnc2c1 | 37% | 8.88% | 29.7% | 17.2% | inactive | – | – | – | – | –
Nc1ncnc2c1ncn2[C@@H]1O[C@@H](CO)[C@H](O)[C@H]1O | 114% | 111% | 235% | 117% | – | – | inactive | inactive | inactive | –
Cc1nc(N)sc1-c1ccnc(Nc2ccc(N3CCOCC3)cc2)n1 | 16.4% | 5.5% | 33.6% | 6.5% | – | – | inactive | 0.833 µM (active) | 14.8 µM (active) | –
Cc1ccc(C(=O)Nc2cccc(C(F)(F)F)c2)cc1Nc1nc(-c2cccnc2)nc2c1cnn2C | 27.1% | 10.4% | 6.02% | 3.12% | – | 13.2 µM (active) | inactive | 13.2 µM (active) | 18.7 µM (active) | 14.8 µM (active)
C[N+]1(C)[C@@H]2CC(OC(=O)[C@H](CO)c3ccccc3)C[C@H]1[C@H]1O[C@@H]12 (stereo not given in full) | 84.8% | – | 112% | 130% | – | – | inactive | inactive | inactive | –
O=c1cc(-c2ccc(O)cc2)oc2cc(O)cc(O)c12 | 6.57% | 3.14% | 8.72% | 4.48% | – | – | inactive | 23.5 µM (active) | 20.9 µM (active) | –
C=C1C(=O)[C@@]23C(CC[C@@H]1[C@H]2O)[C@@]12CO[C@]3(O)[C@@H](O)[C@@H]1C(C)(C)CC[C@@H]2O (stereo not given in full) | 18.4% | 5.26% | 2.66% | 2.13% | – | 5.26 µM (active) | inactive | 4.18 µM (active) | 6.62 µM (active) | 7.43 µM (active)
CO[C@H]1C(=O)[C@]2(C)[C@@H](OC)C[C@H]3OC[C@@]3(OC(C)=O)[C@H]2[C@H](OC(=O)c2ccccc2)[C@]2(O)C[C@H](OC(=O)[C@H](O)[C@@H](NC(=O)OC(C)(C)C)c3ccccc3)C(C)=C1C2(C)C | 21.2% | 3.01% | 28.9% | 13% | – | – | inactive | inactive | inactive | inactive
COc1ccc(-c2coc3cc(O)cc(O)c3c2=O)cc1 | 46.3% | 15.1% | 308% | 86.9% | – | – | inactive | inactive | inactive | –
C[C@]12CCC3c4ccc(O)cc4CCC3C1CCC2=O (stereo not given in full) | 54.3% | 66.9% | 54% | 62.5% | – | 6.62 µM (active) | inactive | – | 14.8 µM (active) | –
O=C(CCc1ccc(O)cc1)c1c(O)cc(O)cc1O[C@@H]1O[C@H](CO)[C@H](O)[C@H](O)[C@H]1O | 57.9% | 54% | 238% | 107% | – | – | inactive | inactive | inactive | –
